Results published in PubChem BioAssay AID1159580 (chemical genetic matrix, 2015).
Where “and” joins values, the source holds several entries; their conditions need not be identical. Equal values may be shown once. Hit rate of the full screen: of about 5,500 compounds, about 2,000 (36%) were called active. About 18% were inconclusive and are not listed. Rule as the data show it: active = normalized growth mostly below about 0.91 (no sharp cut-off); inconclusive = no clear call, values can overlap the other calls; inactive = mostly above about 0.92. The list shows a part of the results.

Experiment: chemical genetic growth profiling, strain panel (AID 1159580);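 also: tested at 20 µM; growth read once vehicle control cultures reached saturation at 30 °C; 1 = growth at the plate median or of vehicle wells; lower values mean less growth of the strain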
Details: S. cerevisiae deletion strains, growth OD

Measured: normalized growth

O=C(O[C@@H]1Cc2c(O)cc(O)cc2O[C@@H]1c1cc(O)c(=O)c2c(O)c(O)cc([C@H]3Oc4cc(O)cc(O)c4C[C@H]3O)c2c1)c1cc(O)c(O)c(O)c1
inactive: locus YBR021W, strain FUR4, stronger effect = lower value 0.918 | locus YBR171W, strain sec66, stronger effect = lower value 0.938 | locus YDL005C, strain med2, stronger effect = lower value 0.949 | locus YDL185W, strain tfp1, stronger effect = lower value 0.992 | locus YDR001C, strain nth1, stronger effect = lower value 0.984 | locus YDR388W, stronger effect = lower value 0.93 | locus YDR392W, strain spt3, stronger effect = lower value 0.84 | locus YEL061C, strain CIN8 (second series), stronger effect = lower value 0.936 | locus YER110C, stronger effect = lower value 1.03 | locus YGL078C, strain dbp3, stronger effect = lower value 1.02 | locus YGL227W, strain vid30, stronger effect = lower value 0.991 | locus YHR030C, strain SLT2, stronger effect = lower value 1.01 | locus YHR079C, strain IRE1 (second series), stronger effect = lower value 0.946 | locus YHR079C, strain IRE1, stronger effect = lower value 1.03 | locus YHR094C, strain hxt1, stronger effect = lower value 1.02 | locus YIL125W, strain kgd1, stronger effect = lower value 1.04 | locus YIR030C, strain dcg1, stronger effect = lower value 0.973 | locus YJL115W, strain asf1, stronger effect = lower value 0.947 | locus YJL168C, strain set2, stronger effect = lower value 0.997
active: locus YAL021C, strain ccr4, stronger effect = lower value 0.0928 | locus YAL026C, strain drs2, stronger effect = lower value 0.46 | locus YAL030W, strain snc1, stronger effect = lower value 0.715 | locus YBL061C, strain skt5, stronger effect = lower value 0.531 | locus YBR009C, strain hhf1, stronger effect = lower value 0.556 | locus YBR023C, strain chs3, stronger effect = lower value 0.457 | locus YBR229C, strain ROT2, stronger effect = lower value 0.67 | locus YBR231C, strain swc5, stronger effect = lower value 0.427 | locus YBR279W, strain paf1, stronger effect = lower value 0.549 | locus YCL011C, strain gbp2, stronger effect = lower value 0.62 | locus YCL016C, strain dcc1, stronger effect = lower value 0.765 | locus YCL029C, strain bik1, stronger effect = lower value 0.801 | locus YCL061C, strain MRC1, stronger effect = lower value 0.765 | locus YCL069W, strain vba3, stronger effect = lower value 0.797 | locus YCR088W, strain abp1, stronger effect = lower value 0.911 | locus YDL035C, strain GPR1, stronger effect = lower value 0.224 | locus YDL040C, strain nat1, stronger effect = lower value 0.767 | locus YDL074C, strain BRE1, stronger effect = lower value 0.42 | locus YDL101C, strain DUN1, stronger effect = lower value 0.233 | locus YDL134C, strain PPH21, stronger effect = lower value 0.184 | locus YDL192W, strain arf1, stronger effect = lower value 0.828 | locus YDR069C, strain doa4, stronger effect = lower value 0.116 | locus YDR101C, strain arx1, stronger effect = lower value 0.896 | locus YDR137W, strain rgp1, stronger effect = lower value 0.497 | locus YDR150W, strain NUM1, stronger effect = lower value 0.829 | locus YDR159W, strain sac3, stronger effect = lower value 0.838 | locus YDR162C, strain NBP2, stronger effect = lower value 0.144 | locus YDR195W, strain ref2 0.814 | locus YDR297W, strain sur2, stronger effect = lower value 0.599 | locus YDR318W, strain mcm21, stronger effect = lower value 0.877 | locus YDR334W, strain swr1, stronger effect = lower value 0.571 | locus YDR335W, strain msn5, stronger effect = lower value 0.638 | locus YDR502C, strain sam2, stronger effect = lower value 0.69 | locus YEL003W, strain gim4, stronger effect = lower value 0.659 | locus YEL037C, strain rad23, stronger effect = lower value 0.709 | locus YER015W, strain faa2, stronger effect = lower value 0.292 | locus YER016W, strain bim1, stronger effect = lower value 0.859 | locus YER111C, strain swi4, stronger effect = lower value 0.694 | locus YER155C, strain BEM2 (second series), stronger effect = lower value 0.849 | locus YER155C, strain BEM2, stronger effect = lower value 0.887 | locus YER167W, strain BCK2, stronger effect = lower value 0.78 | locus YFR010W, strain ubp6, stronger effect = lower value 0.63 | locus YGL086W, strain mad1, stronger effect = lower value 0.669 | locus YGL167C, strain pmr1, stronger effect = lower value 0.422 | locus YGL173C, strain kem1, stronger effect = lower value 0.277 | locus YGL240W, strain doc1, stronger effect = lower value 0.81 | locus YGL248W, strain PDE1, stronger effect = lower value 0.474 | locus YGL253W, strain hxk2, stronger effect = lower value 0.588 | locus YGR135W, strain pre9, stronger effect = lower value 0.789 | locus YGR252W, strain gcn5, stronger effect = lower value 0.75 | locus YHR013C, strain ard1, stronger effect = lower value 0.329 | locus YHR027C, strain rpn1, stronger effect = lower value 0.191 | locus YHR129C, strain ARP1, stronger effect = lower value 0.565 | locus YHR142W, strain chs7, stronger effect = lower value 0.532 | locus YHR200W, strain rpn10, stronger effect = lower value 0.845 | locus YIL066C, strain RNR3, stronger effect = lower value 0.153 | locus YIL073C, strain SPO22, stronger effect = lower value 0.198 | locus YJL092W, strain hpr5, stronger effect = lower value 0.882 | locus YJL095W, strain BCK1 (second series), stronger effect = lower value 0.489 | locus YJL129C, strain trk1, stronger effect = lower value 0.829 | locus YJL134W, strain LCB3, stronger effect = lower value 0.825 | locus YJL154C, strain vps35, stronger effect = lower value 0.886 | locus YJL164C, strain tpk1, stronger effect = lower value 0.489 | locus YJL166W, strain qcr8, stronger effect = lower value 0.485 | locus YJL187C, strain SWE1 (second series), stronger effect = lower value 0.13 | locus YJL187C, strain SWE1, stronger effect = lower value 0.604 | locus YJR043C, strain POL32, stronger effect = lower value 0.244
0.185 (active) and 0.996 (inactive): locus YJL095W, strain BCK1, stronger effect = lower value
